# Reference: PubChem BioAssay (NCI)
# The panel holds about 83,000 compounds, 20% with a hit somewhere; the sample as a whole holds those more often.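 Cells were grown in 96-well plates and exposed to the test compound at a single concentration for 48 hours; results are reported as percent growth, with values below 10 considered active.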 Values without a mark were called inactive. The source made the active and inactive calls.
# Legend:
# Assay in all cases: NCI-60 one-dose screen, 48 h (100 = growth as untreated, 0 = no growth, -100 = all killed)
# Conditions in all cases: 10 µM unless noted
# SK-MEL-2 melanoma = system: SK-MEL-2 melanoma
# EKVX NSCLC = system: EKVX NSCLC
# SN12C renal = system: SN12C renal
# UO-31 renal = system: UO-31 renal
# TK-10 renal = system: TK-10 renal
# ACHN renal = system: ACHN renal
# CAKI-1 renal = system: CAKI-1 renal
# A498 renal = system: A498 renal
# CCRF-CEM leukemia = system: CCRF-CEM leukemia
# MOLT-4 leukemia = system: MOLT-4 leukemia
# SR leukemia = system: SR leukemia
# RPMI-8226 leukemia = system: RPMI-8226 leukemia
# OVCAR-8 ovarian = system: OVCAR-8 ovarian
# OVCAR-5 ovarian = system: OVCAR-5 ovarian
# OVCAR-4 ovarian = system: OVCAR-4 ovarian
# IGROV1 ovarian = system: IGROV1 ovarian
# OVCAR-3 ovarian = system: OVCAR-3 ovarian
# HS 578T breast = system: HS 578T breast
# NCI/ADR-RES ovarian = system: NCI/ADR-RES ovarian
# SK-OV-3 ovarian = system: SK-OV-3 ovarian
SMILES,growth (SK-MEL-2 melanoma),growth (EKVX NSCLC),growth (SN12C renal),growth (UO-31 renal),growth (TK-10 renal),growth (ACHN renal),growth (CAKI-1 renal),growth (A498 renal),growth (CCRF-CEM leukemia),growth (MOLT-4 leukemia),growth (SR leukemia),growth (RPMI-8226 leukemia),growth (OVCAR-8 ovarian),growth (OVCAR-5 ovarian),growth (OVCAR-4 ovarian),growth (IGROV1 ovarian),growth (OVCAR-3 ovarian),growth (HS 578T breast),growth (NCI/ADR-RES ovarian),growth (SK-OV-3 ovarian)
CCN(CC)CC(O)CNc1c2ccc(Cl)cc2nc2ccc(OC)cc12 (stereo not drawn),-63.4% (active),7.93% (active),4.08% (active),-19.3% (active),-21.8% (active),12.1%,-63.6% (active),43.6%,0.913% (active),4.43% (active),0.563% (active),-30.9% (active),-40.3% (active),-25.3% (active),-4.45% (active),-24.9% (active),-23.9% (active),38.3%,-24.4% (active),–
COc1cc2nc(Nc3ccc(F)cc3)nc(N)c2cc1OC,91%,106%,92%,76.1%,95.2%,101%,102%,63.6%,81.4%,65.3%,64.2%,76.8%,93.1%,99.1%,97.7%,107%,91.3%,111%,87.6%,110%
COc1ccc(CN2C(=O)/C(=C\c3cc(OC)c(OC)c(OC)c3)c3ccccc32)cc1,-41% (active),5.9% (active),12.8%,5.84% (active),25.2%,-59.5% (active),-53.9% (active),52.7%,5.62% (active),1.82% (active),-21.6% (active),-31.1% (active),-7.07% (active),31%,23.3%,-22.7% (active),-63.2% (active),47.7%,2.38% (active),–
Cc1ccc(NSc2ccccc2[N+](=O)[O-])cc1,23.5%,50.1%,40.3%,33.1%,51.7%,50.4%,34.2%,6.22% (active),12.4%,29.5%,9.72% (active),19.9%,33.1%,49.7%,73.2%,38%,7.41% (active),32.2%,14%,28.3%
COC(=O)Nc1nc2ccc(C(=O)C3CC3)cc2[nH]1,27.9%,32.7%,19.7%,6.33% (active),35.5%,37.1%,27.1%,6.47% (active),-22.3% (active),-16% (active),-21.7% (active),-19.7% (active),8.29% (active),48.9%,44.7%,-59.4% (active),-61.7% (active),-17.7% (active),9.11% (active),22.7%
N#Cc1c(N)nc2c(nnn2-c2cccc(C(F)(F)F)c2)c1N,91.2%,29.1%,87.7%,58.2%,90.2%,87.7%,77.2%,97.7%,87.9%,75.8%,83.1%,82.4%,89.3%,102%,87.5%,81.1%,97.9%,46.2%,95.8%,84.9%
C=C(C)[C@@H]1CC[C@@]2(C(=O)O)CC[C@]3(C)C(CCC4[C@@]5(C)CCC(OS(=O)(=O)c6ccccc6)C(C)(C)C5CC[C@]43C)C12 (stereo partly drawn),70.3%,25.4%,62.2%,48.5%,59.8%,49.7%,-15.5% (active),84.2%,62.4%,51.7%,56.7%,30.4%,38.1%,89.7%,54.7%,93.7%,50.8%,67.5%,52.5%,74.4%
CN(CCC(=O)/C(=C\c1ccccc1)c1ccc(Cl)cc1)Cc1ccccc1,58.4%,86.8%,-9.91% (active),-40.9% (active),51.8%,-43.3% (active),22.5%,46.1%,-7.82% (active),6.05% (active),-1.56% (active),-11.3% (active),11.8%,25.2%,89.7%,14.4%,1.15% (active),28.9%,24%,120%
